# The panel holds about 79,000 compounds, 15% with a hit somewhere; the sample as a whole holds those more often. A number with no mark means an inactive call. Activity calls are given as the source filed them. No stated cut-off is given here; in the data, active means growth inhibition above about 70%; inactive means the rest.
# Legend:
# [1] = NCI Yeast Anticancer Drug Screen. Data for the rad50 strain (AID 155);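 further: 0% = growth of vehicle-only cultures of the same strain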; conditions: S. cerevisiae rad50 strain growth inhibition, stronger effect = higher value; at 50.0 µM unless noted
# Procedure, shortened: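 Compounds were tested on a yeast strain with an engineered DNA damage repair alteration; the reported value is growth inhibition normalised to vehicle treatment.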
# [2] = NCI Yeast Anticancer Drug Screen. Data for the mec2-1 strain (AID 157); conditions: S. cerevisiae mec2-1 strain, stronger effect = higher value; at 50.0 µM unless noted
# Procedure, shortened: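 Yeast mec2-1 mutant treated with compound. Readout: growth inhibition vs vehicle controls.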
# [3] = NCI Yeast Anticancer Drug Screen. Data for the sgs1 mgt1 strain (AID 161);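 further: 0% = growth of cultures given vehicle only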; conditions: S. cerevisiae sgs1 mgt1 strain, stronger effect = higher value; at 50.0 µM unless noted
# Procedure, shortened: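 Read-out: growth inhibition vs vehicle controls. Cells: mutant yeast strain deficient in DNA damage repair.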
# [4] = NCI Yeast Anticancer Drug Screen. Data for the cln2 rad14 strain (AID 165);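 further: 0% = growth equal to vehicle treated cultures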; conditions: S. cerevisiae cln2 rad14 strain, stronger effect = higher value; at 50.0 µM unless noted
# Procedure, shortened: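 cln2 rad14 yeast strain; compound exposure; growth inhibition read vs vehicle controls.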
# [5] = NCI Yeast Anticancer Drug Screen. Data for the bub3 strain (AID 167); conditions: S. cerevisiae bub3 mutant strain, stronger effect = higher value; at 50.0 µM unless noted
# Procedure, shortened: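 Growth of a checkpoint-deficient yeast mutant is measured after compound exposure. Values represent inhibition relative to vehicle.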
# [6] = NCI Yeast Anticancer Drug Screen. Data for the mlh1 rad18 strain (AID 175); conditions: S. cerevisiae mlh1 rad18 strain growth inhibition, stronger effect = higher value; at 50.0 µM unless noted
# Procedure, shortened: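 Yeast w/ defined DNA-repair lesions; compound exposure; growth vs vehicle controls → % inhibition.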
Structure (SMILES),growth inhibition [1],growth inhibition [2],growth inhibition [3],growth inhibition [4],growth inhibition [5],growth inhibition [6]
CCCCOC(=O)COCC(=O)OC(C)C(=O)OCCCC (centres undefined),-20.9%,13.1%,6.55%,-22.1%,20%,4.1%
Cc1ccccc1NC(=O)C(=O)CC(=O)c1sc(-n2nc(-c3ccccc3)cc2-c2ccccc2)nc1C,12.3%,-4.3%,5.45%,16.4%,2.05%,-17.8%
O=C(Nc1ccc(Cl)cc1Cl)c1cc2nc3ccccc3c(=O)n2c2ccccc12,29.6%,13.6%,12.1%,7.7%,17.3%,30.6%
CCOc1ccccc1N=Nc1c(-c2ccccc2)nn(C(=O)CC(=O)Nc2cccc(Cl)c2)c1-c1ccccc1,12.6%,-13.9%,40.9%,9.2%,26.2%,22.2%
COC(=O)C1CCOC(C)N1C(=O)OC(C)(C)C (centres undefined),2.9%,0.75%,6.4%,11%,13.2%,-34.5%
OC/C(Br)=C(\Br)CO,-34.3%,-54.4%,-39.6%,-9.25%,-28.6%,-35.5%
Cc1no[n+]([O-])c1/C=N/NS(=O)(=O)c1ccccc1,2.25%,-17.6%,-12.9%,-6.05%,-2.7%,-23.1%
COc1cc(C)cc2c1C(C)(C)CCC2(C)C,5.4%,-24.6%,-5.8%,-7.15%,16%,-0.65%
CC1(C)OC(=O)N=C1c1ccccc1Cl,-18.1%,-18.4%,-11.3%,-11.4%,-15.6%,7.65%
CCCCCO.CCCCCO.CCCCCO.CCCCCO.[Ti],3.45%,-33%,-3.3%,8.55%,-20%,-1.65%
O=C(C[n+]1cc(Br)cc2ccccc21)c1ccc(F)cc1,24.8%,19.9%,37.3%,39.4%,4.7%,30.2%
CC(N1CCS(=O)(=O)CC1)P(=O)(O)O (centres undefined),0.3%,8.3%,8.8%,-8.5%,17.8%,2.3%
CC(C)N(CC(C)(C)O)C(=O)c1ccccc1,-5.35%,11.7%,17.1%,6.1%,-14.7%,-8.4%
COC(=O)c1ccccc1CC1Cc2ccc3c(c2C1=O)CCCC3 (centres undefined),-1.35%,-65.7%,-13.3%,5.4%,17.8%,3.3%
CS(=O)(=O)OCCN(CCOS(C)(=O)=O)c1cc(C(N)=O)c([N+](=O)[O-])cc1[N+](=O)[O-],-5.05%,9.55%,-11.7%,-12.9%,-0.35%,16.9%
Cc1ccc2nc(-c3ccc(F)cc3)cc(C(=O)O)c2c1,9.9%,2.05%,6.25%,17.9%,10.2%,26.1%
O=C1OCCOCCOCCOCCOCCOC(=O)c2cccc1n2,18.1%,12.2%,20.4%,18.1%,12.5%,16.1%
NC(N)=N/N=C(\c1ccc(C(F)(F)F)cc1)c1ccc(Cl)c(Cl)c1,99.5% (active),99.5% (active),99.7% (active),99.2% (active),99.3% (active),99.7% (active)
O=C(c1ccccc1)c1ccc2c(c1)N=C(c1ccc(Cl)c(Cl)c1)CC(c1ccc3ccccc3c1)N2 (centres undefined),22.2%,15.4%,-7%,-33.5%,-3.6%,16.6%
CCOc1ccc(N=Cc2ccc3cc(C)ccc3n2)cc1,-9.95%,-9.65%,-2.4%,12.2%,-1.8%,-19.9%

Structure (SMILES),growth inhibition [1],growth inhibition [2],growth inhibition [3],growth inhibition [4],growth inhibition [5],growth inhibition [6]
CC(=O)OC(C(N)=O)c1ccccc1 (centres undefined),-0.7%,-0.7%,-3.3%,-9.7%,3.45%,-2.95%
COc1cc(CC(C(=O)O)C(C)C(=O)c2ccc3c(c2)OCO3)cc(OC)c1OC (centres undefined),-4.75%,0.1%,-11.9%,-24.6%,-10.4%,-15.8%
Nc1c(F)c(F)c(N=Nc2ccccc2)c(F)c1F,5.2%,7.1%,3.8%,7.05%,24.4%,-17.1%
N#Cc1c(C(F)(F)F)cc(-c2cccs2)nc1SC(C(=O)Nc1cc(C(F)(F)F)cc(C(F)(F)F)c1)c1ccccc1 (centres undefined),13.6%,-13.8%,9.5%,17.3%,9.1%,10.4%
NC(=O)C(O)c1c[nH]c2ccccc12 (centres undefined),3.7%,1.75%,-1.45%,6.4%,-15%,8.2%
COC(=O)c1ccc(-n2cc(C(=O)OC)c([N+]#N)c2[O-])cc1,9.4%,11.6%,-13.6%,-13.6%,18.9%,16.6%
CCN1CCCC(C(=O)O)(c2ccccc2)CC1 (centres undefined),1.75%,-11.1%,-6.2%,-39%,-1.15%,2%
CCCCOC(=O)C(C)OC(=O)C(C)Oc1cc(Cl)c(Cl)cc1Cl (centres undefined),-1.65%,-3.95%,0.3%,16.9%,3.9%,-0.8%
CC1=C(C(=O)Nc2ccccc2)C(c2ccc(N(C)C)cc2)C(C(=O)Nc2ccccc2)=C(C)N1,-13.7%,7.4%,-6.3%,24.4%,-6.8%,15.8%
O=C1/C(=N\[O-])C(S(=O)(=O)[O-])=Cc2cc(S(=O)(=O)[O-])cc(O)c21.O=C1/C(=N\[O-])C(S(=O)(=O)[O-])=Cc2cc(S(=O)(=O)[O-])cc(O)c21.[Cu+2],-1.8%,8.1%,-0.65%,-11.7%,-2.4%,-19.5%
O=C1CN(Cc2ccc3c(c2)OCO3)NO1,15.3%,-1.25%,-17.4%,-4.5%,-9.35%,-26.5%
CCOC(=O)CC(=O)Cc1ccccc1,-23.3%,-16.6%,-6.25%,-43.8%,-13.2%,-19.1%
Brc1cc(Br)cc(CN2CCOCC2)c1,34%,15.1%,49.6%,48%,56.8%,46.2%
O=[N+]([O-])c1cc(C(Nc2nncs2)Nc2nncs2)ccc1Cl,12.6%,8.25%,43.9%,11%,2.5%,46.6%
CCOC(=O)N/N=C/c1ccccc1C,-9.05%,-3.15%,-6.9%,25.2%,-3.5%,-15.4%
O=C(Cc1ccc(CC(=O)NCCCCc2ccccc2)cc1)NCCCCc1ccccc1,0.75%,-3.25%,-14.9%,-8.85%,-7.9%,13.1%
Nc1cnccc1N1CCN(c2cccc3ccccc23)CC1,99% (active),99.3% (active),99.2% (active),98.8% (active),98.4% (active),99% (active)
NC(CC(=O)c1ccccc1NC=O)C(=O)O (centres undefined),8.85%,-1.4%,-9.95%,-48.6%,-0.95%,3.25%
COC1OCC(N=[N+]=[N-])C(OS(C)(=O)=O)C1OS(C)(=O)=O (centres undefined),-1.65%,-4.3%,6.85%,-6.75%,-16.4%,-34.5%

# — PubChem BioAssay (NCI)
